High-throughput results deposited in PubChem by National Center for Advancing Translational Sciences (NCATS).
AmpC no deterg: AmpC beta-lactamase inhibition without detergent | P00811 | AmpC nitrocefin hydrolysis, absorbance 480 nm, 0.0001% Triton | Potency, µM (titrated, usually from 57.1 µM), hits mostly inhibitors | 330,000 tested, 0.52% active; further: nearly all actives have a fitted effect of over 20% in size
Target sequence (P00811 whole entry, looked up): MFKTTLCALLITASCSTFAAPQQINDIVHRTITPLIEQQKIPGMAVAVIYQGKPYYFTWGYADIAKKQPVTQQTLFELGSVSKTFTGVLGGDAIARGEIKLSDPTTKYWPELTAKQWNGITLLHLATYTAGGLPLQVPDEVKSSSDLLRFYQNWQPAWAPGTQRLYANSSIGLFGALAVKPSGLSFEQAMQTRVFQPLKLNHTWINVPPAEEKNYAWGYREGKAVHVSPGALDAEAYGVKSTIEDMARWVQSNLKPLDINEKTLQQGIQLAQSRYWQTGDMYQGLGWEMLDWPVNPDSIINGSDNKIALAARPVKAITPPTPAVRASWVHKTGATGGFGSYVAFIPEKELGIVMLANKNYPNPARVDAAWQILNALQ
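AmpC (5.3 nM in the dispensed reagent) in 20 mM phosphate pH 7.0 with 0.01% (detergent screen) or 0.0001% Triton X-100 was preincubated with compounds for 15 min at room temperature. Nitrocefin was then added from an 800 uM solution, and hydrolysis was followed at 480 nm.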
AMA1-RON2 inh: disrupts binding of P. falciparum AMA1 to RON2; AlphaScreen AMA1-biotinylated RON2 peptide binding; Potency, µM (titrated, usually from 58.2 µM), hits mostly inhibitors; 360,000 tested, 0.2% active; AID 720542; further: nearly all actives have a fitted effect of over 45% in size
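AMA1 (3D7) with his tag at 25 nM final met compounds first, then biotinylated RON2 peptide at 25 nM; detection used donor plus acceptor beads, 10 µg/mL apiece, read by AlphaScreen after 30 min at room temperature.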
AmpC detergent: blocks E. coli AmpC beta-lactamase in detergent assay; 370,000 tested, 0.041% active; AID 485294; Potency, µM (highest dose often 114 µM), most hits filed as inhibitors; AmpC hydrolysis of nitrocefin, absorbance 480 nm, 0.01% Triton; P00811; further: nearly all actives have a fitted effect of over 25% in size
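20 mM phosphate pH 7.0 + 0.01% (detergent screen) or 0.0001% Triton X-100; 5.3 nM AmpC reagent; cpd preinc 15 min RT; nitrocefin (800 uM stock) to start; A480 q20 s × 4 min; Activity was normalised to no-enzyme and no-compound control wells.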
Sm TGR block: blocks Schistosoma mansoni thioredoxin glutathione reductase; purified TGR, DTNB reduction, TNB absorbance 405 nm; Potency, µM (top dose mostly 114 µM), most hits filed as inhibitors; 360,000 tested, 3% active; further: nearly all actives have a fitted effect of over 60% in size
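First, TGR (20 nM dispensed) and NADPH were mixed with compound. Second, a 15 min room-temperature incubation followed. Third, further NADPH and then DTNB were added to start the reaction. Finally, TNB absorbance was monitored kinetically.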
RE007 growth inh: less growth of the S. pombe RE007 Vpr strain | S. pombe RE007 Vpr strain, BacTiter-Glo ATP luminescence, 24 h | Potency, µM (series often up to 92.2 µM), most hits filed as inhibitors | 360,000 tested, 0.21% active | AID 651644; active means well fitted falling curve with a large enough effect; inconclusive means small, poorly fitted or top-dose-only effect; inactive means no such curve, though single readings can be large or run the other way; further: nearly all actives have a fitted effect of over 50% in size
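Fission yeast strain RE007, carrying one chromosomally integrated HIV-1 vpr copy, was seeded at OD 0.01 in PMG+AL medium with 23 nL pinned compound. After 24 h at 30 °C and 99% humidity, viability was read by BacTiter-Glo luminescence.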
Hits are given with their value; – = inactive; ? = inconclusive; · = no result shown; ! = not confirmed by another sample; [ ] = remark or other dose. Only some compounds are listed: those with a hit (about 3.2% of all), similar ones and a draw of the others. Unless noted, the call rests on the fitted dose curve; in most records, active means well fitted curve in the direction sought with a large enough effect; inconclusive means small, poorly fitted or top-dose-only effect, or another doubt; inactive means no such curve, though single readings can be large; an effect the other way counts as inactive or inconclusive.

SMILES	AmpC no deterg	AMA1-RON2 inh	AmpC detergent	Sm TGR block	RE007 growth inh
N#CCC(=O)Nc1ccc(C(=O)NCCC(c2ccccc2)c2ccccc2)cc1	7.9µM	–	–	–	–
COc1ccccc1N1CCN(C(=O)CN2C(=O)COc3ccc(S(=O)(=O)N4CCOCC4)cc32)CC1	·	·	–	–	·
COc1ccc(S(=O)(=O)Nc2cc(C)c(O)c(S(=O)(=O)c3ccccc3)c2)cc1	–	–	–	56µM	–
CCCn1cnc2c(N)c(C)c(C)cc21	0.32µM	–	–	–	–
Cc1ccc(Nc2ccc([N+](=O)[O-])nc2[N+](=O)[O-])cc1	–	–	–	45µM	–
CC(=O)c1ccc(OCc2cc(C(=O)N3CC[C@@H]4CCCC[C@H]4C3)no2)cc1	–	–	–	12.6µM	–
O=C(NNC(=S)NC(=O)c1ccccc1[N+](=O)[O-])c1ccccc1O	–	0.71µM	–	–	–
Cc1ccc(CN(Cc2ccco2)C(=O)c2oc3c(C)c(C)ccc3c2C)cc1	·	·	–	?	·
Oc1cc2c(cc1CN1CCN(c3ccc(F)cc3)CC1)OCO2	–	31.6µM	?	2.51µM	–
Cc1cccc(NC(=O)Cn2c(=O)n(Cc3ccccc3)c(=O)c3oc4ccccc4c32)c1C	·	·	–	–	·
CCOc1ccc(C(C)=O)cc1CSc1nnc(-c2cccs2)n1CC1CCCO1 (stereo unspecified)	–	–	–	20µM	–
O=c1[nH]cnc2c1cnn2Cc1ccccc1Cl	–	–	–	–	–
O=C(O)c1cc(-c2ccc(/C=c3\sc4nc5ccc(Br)cc5n4c3=O)o2)ccc1Cl	–	·	–	?	·
Cc1ccccc1-n1c(-c2csc(C)c2C)n[nH]c1=S	22µM	–	?	–	–
CCC(C(=O)NC(C)(C)C)n1c(C(c2ccccc2)c2ccccc2)nc2ccccc21 (stereo unspecified)	·	–	·	·	–
Cc1cccc(C(=O)Nc2nnc(S(=O)(=O)N(C)Cc3ccco3)s2)c1	–	–	–	7.9µM!	–
Cc1ccc(Nc2nc(N)nc(CC#N)n2)cc1	–	–	–	–	–
Nc1nc(-c2ccccc2)c(N=Nc2cccc3ccccc23)s1	–	16µM	–	–	–
CCS(=O)(=O)Nc1cccc(C2=NN(S(=O)(=O)c3ccccc3)C(c3ccco3)C2)c1 (stereo unspecified)	–	–	–	28µM	–
COc1cccc(OCCOc2ccc(/C=C3/SC(=S)NC3=O)cc2)c1	–	–	–	–	–
O=C(COc1ccc(Cl)cc1)NCC(c1ccco1)S(=O)(=O)c1ccc(F)cc1 (stereo unspecified)	·	·	–	25µM	·
Cn1c(O)c(C(=N)COc2ccccc2)c(=O)n(C)c1=O	–	–	–	–	–
CCc1ccc(-c2nc(CS(=O)CC(=O)NCCCN3CCOCC3)c(C)o2)cc1 (stereo unspecified)	–	–	–	35µM	–
Cc1ccc(C)c(NC(=O)CSc2nnc(-c3ccccc3)o2)c1	40µM	–	?	–	–
Cc1cccc(NC(=O)/C(C#N)=C/c2cn(CC(=O)NCc3ccco3)c3ccccc23)c1C	14µM	–	–	–	–
SMILES	AmpC no deterg	AMA1-RON2 inh	AmpC detergent	Sm TGR block	RE007 growth inh
Cc1ccc(Nc2nnc(SCC(=O)c3ccc(O)cc3O)s2)cc1	11µM	–	–	–	–
O=C(Cn1c(=O)n(Cc2ccc3c(c2)OCO3)c(=O)c2oc3ccccc3c21)Nc1ccccc1F	·	·	–	–	·
O=C(NC(Cc1ccccc1)C(=O)NCc1ccccn1)c1ccco1 (stereo unspecified)	–	–	?	?	–
O=C(Nc1nc2ccc(F)cc2s1)c1ccccn1	–	–	–	–	14µM
O=S(=O)(Nc1cc(Sc2cccc3cccnc23)c(O)c2ccccc12)c1ccccc1	–[2.29 µM]	·	–	3.55µM	·
COc1ccc(CCNC(=O)C(=O)NCC(c2ccco2)S(=O)(=O)c2ccccc2)cc1 (stereo unspecified)	·	·	–	–	·
Oc1ccc(-c2csc(Nc3ccccn3)n2)cc1O	1.6µM	–	–	?	–
CCN(CCCNC(=O)c1nn(-c2ccc(OC)cc2)c(=O)c2c1c1ccccc1n2C)c1cccc(C)c1	·	·	–	–	·
O=C(Nc1ccccc1)NN(C(=O)CCl)c1ccccc1	–	–	–	3.5µM	–
